The values that follow come from PubChem BioAssay (NCI).

Where “and” joins values, the source holds several entries; their conditions need not be identical. Equal entries are not always repeated. This is part of a sample that, as a whole, favours compounds with a hit. Of some 79,000 tested, about 15% had one in any assay. A structure can be active in one record and inactive in another. Calls of active or inactive are those of the source. Rule as the data show it: active = growth inhibition above about 70%; inactive = the rest. Where a SMILES comes first, the peptide text is derived from it. [ ]: non-standard residue; d: D form. ξ: configuration not given here. ξV = CC(C)C(N)C(=O)O

A short description of the test: NCI Yeast Anticancer Drug Screen. Data for the rad50 strain (AID 155).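 Also: 0% = growth of vehicle-only cultures of the same strain.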 Conditions: S. cerevisiae rad50 strain growth inhibition, stronger effect = higher value. The protocol: Growth inhibition of yeast strains with defined genetic alterations is measured as a screen for potential anti-cancer activity. Selected strains with alterations in DNA damage repair or cell cycle control were exposed to compounds and growth inhibition was measured relative to vehicle treated controls. The strain used in this assay is rad50

Setting [1] is: at 5.0 µM (retest, dose inferred, filed as 0.5).
The mark [2] stands for this setting: at 50.0 µM (retest, dose inferred, filed as 5.0).

As for `O=c1cc[nH]cc1`, the growth inhibition was 2% (inactive) under setting [1]; 14% (inactive) under setting [2]; 7.55% (inactive) and 26.5% (inactive) (at 50.0 µM).

Consider `CCOc1ccc(NC(=O)C(=O)NO)cc1`, for which the growth inhibition reads like this: under setting [1], 7% (inactive); under setting [2], 73% (active); (at 50.0 µM) 83% (active).

Turning to `CCCc1cc(=O)oc2c3c(c4c(c12)OC(C)(C)CC4)O[C@@H](C)[C@H](C)[C@H]3O`, the growth inhibition reads like this: under setting [1], 8% (inactive); under setting [2], 90% (active); (at 50.0 µM) -6.95% (inactive) and 80.1% (active).

Regarding `CCSC(=NC)Nc1ccc(Oc2ccc(Cl)cc2)cc1`, the growth inhibition is, setting by setting: under setting [1], 38% (inactive); under setting [2], 90% (active); (at 50.0 µM) 81.9% (active).

With `Oc1c(Cl)cc(Cl)cc1Cc1cc(Cl)cc(Cl)c1O`, the growth inhibition is 93% (active) and 80% (active) under setting [1]; 98% (active) under setting [2]; 98.2% (active) and 99% (active) (at 50.0 µM).

Consider `C=C1C(=O)N2c3ccccc3C(C)(C)C2(S)C(=O)N1C` (configuration not stated), for which the growth inhibition runs as follows: under setting [1], 9% (inactive); under setting [2], 87% (active); (at 50.0 µM) 88.8% (active).

`CC(C)C(NC(=O)CN)C(=O)O` (configuration not stated) (H-Gly-[ξV]-OH): the growth inhibition reads like this: under setting [1], -165% (inactive); under setting [2], -152% (inactive); (at 50.0 µM) -7.85% (inactive) and -10.2% (inactive) and -15.5% (inactive).

For `Nc1cc2ccc(O)cc2c2ccccc12`, the growth inhibition was 0% (inactive) under setting [1], 81% (active) under setting [2] and 94.8% (active) (at 50.0 µM).

For the compound `Cc1n(Cc2ccccc2)c2c([n+]1C)C(=O)c1ccccc1C2=O`, the growth inhibition by setting is: under setting [1], 44% (inactive); under setting [2], 97% (active); (at 50.0 µM) 86.2% (active).

On to `CC(=O)[C@]1(O)Cc2c(O)c3c(c(O)c2[C@@H](OC2CC(N)C(O)C(C)O2)C1)C(=O)c1c(O)cccc1C3=O` (some centres not stated), for which the growth inhibition runs as follows: under setting [1], 88% (active) and 91% (active); under setting [2], 97% (active) and 96% (active); (at 50.0 µM) 91.1% (active) and 86.5% (active).

`CCN(CC)c1ccc(C(=C2C=CC(=[N+](CC)CC)C=C2)c2ccc(N(CC)CC)cc2)cc1`: the growth inhibition under setting [1] was 97% (active), the growth inhibition under setting [2] is 91% (active) and the growth inhibition (at 50.0 µM) is 67.5% (inactive).

As for `CC1CC[P+](c2ccccc2)(c2ccccc2)c2c1ccc1ccccc21` (configuration not stated), the growth inhibition is 76% (active) under setting [1], 98% (active) under setting [2] and 84.9% (active) (at 50.0 µM).

As to `O=C1OC(c2ccccc2)C(c2ccccc2)=C1c1ccccc1` (configuration not stated), the growth inhibition reads like this: under setting [1], -21% (inactive); under setting [2], 91% (active); (at 50.0 µM) -6% (inactive).

Turning to `Cc1c(-c2ccccc2)ccnc1/C=N/NC(N)=S`, the growth inhibition reads like this: under setting [1], 29% (inactive); under setting [2], 42% (inactive); (at 50.0 µM) 48.1% (inactive).
